The source of these data is PubChem BioAssay (Tox21).

Where “and” joins values, the source holds several entries; their conditions need not be identical. Identical values can stand only once. Inconclusive results are not listed. More than one record can exist for a structure, and the calls need not agree. Calls of active or inactive are those of the source. Unless noted, calls follow the shape of the dose curve; as a rule, active = well fitted curve in the direction sought with a large enough effect in the repeat runs; inconclusive = weak or mixed curves; inactive = no such curve, though single readings can be large; an effect the other way counts as inactive or inconclusive.

Assay [1] is described as follows: Human pregnane X receptor (PXR) small molecule agonists, qHTS cell viability counter screen (AID 1346977). Also: nearly all actives have a fitted effect of over 50% in size. Also: potency is read from the fitted curve at half-maximal effect. Summed up:
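Cytotoxicity counter screen run in the same wells as the PXR luciferase assay, using PXR-Luc HepG2 cells in charcoal-stripped serum medium. Viability: CellTiter-Fluor fluorescence after 24hr compound treatment.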
(In qHTS, concentration-response curves come from the screen itself.)

A short description of assay [2]: Caspase-3/7 induction in HepG2 cells by small molecules, qHTS assay (AID 1346978). Also: nearly all actives have a fitted effect of over 15% in size. The method in brief: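 Wild-type HepG2 cells (2,000/well) were settled 5 h at 37 C, 5% CO2, then exposed to compounds in DMSO for 17 h. Caspase-3/7 activity was read by luminescence 30 min after adding Caspase-Glo 3/7 reagent at room temperature.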
Assay [3] in a line: Caspase-3/7 induction in CHO-K1 cells by small molecules, qHTS cell viability counter screen (AID 1346979). Also: nearly all actives have a fitted effect of over 35% in size. Also: potency is read from the fitted curve at half-maximal effect. The method in brief: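 Cytotoxicity counter screen run in parallel with the caspase-3/7 assay: CHO-K1 cells, 16hr compound treatment at 37C, then CellTiter-Fluor for 1hr before fluorescence reading.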
Assay [4] can be described thus: Caspase-3/7 induction in CHO-K1 cells by small molecules, qHTS assay (AID 1346980). Also: nearly all actives have a fitted effect of over 15% in size. The method in brief:
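Wild-type cells were seeded at 1,500 per well and settled 5 hr at 37 C, 5% CO2, then exposed to DMSO-dissolved compounds for 17 hr. Caspase-Glo 3/7 reagent was added, and luminescence was read after 30min at room temperature.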

Assay [5] is described as follows: Caspase-3/7 induction in HepG2 cells by small molecules, qHTS cell viability counter screen (AID 1346981). Also: nearly all actives have a fitted effect of over 30% in size. Also: potency is read from the fitted curve at half-maximal effect. As to activity change, negative = cytotoxicity: series mostly up to about 92 µM. Summed up:
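Fluorescence read-out of live-cell protease activity (CellTiter-Fluor) after 1 hr with reagent. This was measured in the same wells as the caspase-3/7 luminescence, on HepG2 cells exposed to DMSO-dissolved compounds for 16 hr at 37 C.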

The target in assay [6] is Nuclear receptor subfamily 1 group I member 2 (Homo sapiens) (UniProt O75469). Nature of the assay: Human pregnane X receptor (PXR) small molecule agonists, qHTS assay (AID 1346982). Also: nearly all actives have a fitted effect of over 35% in size. Also: potency is read from the fitted curve at half-maximal effect. The method in brief:
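HepG2 PXR-Luc reporter line, 5% charcoal-stripped FBS; 5 hr pre-incubation, compound (DMSO) 24 hr at 37 C/5% CO2; ONE-Glo 30 min RT; luminescence read-out.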

Assay [7] has as its target Acetylcholinesterase (Homo sapiens) (UniProt P22303). Nature of the assay: Acetylcholinesterase (AChE) small molecule antagonists: colormetric cell-based qHTS assay (AID 1347395; calls by dose curve; also: nearly all actives have a fitted effect of over 30% in size). The method in brief:
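Cells (SH-SY5Y, 2,000 per well) are seeded and left overnight at 37 C. Compound is added for 30 min, then DTNB and acetylthiocholine for a further 90 min at 37 C before absorbance-based thiocholine detection.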

Assay [8] shares this target. Nature of the assay: Acetylcholinesterase (AChE) small molecule antagonists: enzyme-based qHTS assay (AID 1347397; calls by dose curve; also: nearly all actives have a fitted effect of over 55% in size). Conditions: Potency: AChE enzyme activity inhibition; outcome: AChE enzyme activity inhibition. Summed up:
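Tox21 library chemicals are tested in qHTS format against recombinant human AChE. The enzyme, dispensed at 50 mU/mL, sits with compound for 30 min at room temperature. A DTNB–acetylthiocholine cocktail follows, and colour is read after 10 min.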

The target is the same in assay [9]. The assay is described as follows: Acetylcholinesterase (AChE) small molecule antagonists: fluorescence cell-based qHTS assay (AID 1347398; calls by dose curve; also: nearly all actives have a fitted effect of over 50% in size). Conditions: Potency: AChE activity; outcome: AChE activity. Summed up: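 Cellular AChE inhibition: SH-SY5Y cells treated with test chemical for 30 min at 37 C, then acetylthiocholine hydrolysis followed over 40 min at room temperature via thiocholine-reactive Thiolite Green fluorescence (490/520 nm).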

Assay [10] shares this target. Nature of the assay: Acetylcholinesterase (AChE) small molecule antagonists: enzyme-based qHTS assay with human liver microsomes (AID 1347399; calls by dose curve; also: nearly all actives have a fitted effect of over 60% in size). The note with it: Potency: qHTS inhibition; outcome: qHTS inhibition. Summed up:
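Recombinant human AChE (50 mU/mL in the enzyme mix) and human liver microsomes (0.25 mg/mL final) were preincubated with compound and NADPH (0.25 mg/mL final) for 30 min at 37 C. Acetylthiocholine/DTNB was then added; thiocholine was read colorimetrically after 10 min at room temperature.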

Assay [11] concerns the target Cytochrome P450 2D6 (Homo sapiens) (UniProt P10635). Nature of the assay: Cytochrome P450 Family 2 Subfamily D Member 6 (CYP2D6) small molecule antagonists: luciferase reporter qHTS assay (AID 1671196). Also: nearly all actives have a fitted effect of over 50% in size. Also: potency is read from the fitted curve at half-maximal effect. As to activity change, negative = inhibition: series mostly up to about 120 µM. The method in brief:
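Luminogenic proluciferin substrate, CYP2D6 enzyme; 10 min RT preincubation with compound, NADPH regeneration system added, 1 h RT. Stop/detection reagent, 20 min RT, luminescence read (RLU). Signal proportional to CYP activity.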

The target of assay [12] is Cytochrome P450 2C19 (Homo sapiens) (UniProt P33261). Nature of the assay: Cytochrome P450 Family 2 Subfamily C Member 19 (CYP2C19) small molecule antagonists: luciferase reporter qHTS assay (AID 1671197). Also: nearly all actives have a fitted effect of over 65% in size. Also: potency is read from the fitted curve at half-maximal effect. As to activity change, negative = inhibition: series mostly up to about 120 µM. The method in brief: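 First, compounds are pinned into enzyme-substrate mix and held 10 min at room temperature. Second, NADPH regeneration solution is added and plates incubate 1 h at 37C. Third, detection reagent is added and luminescence read after 20 min.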
Chain of Cytochrome P450 2C19 (Homo sapiens) (P33261 whole entry, looked up): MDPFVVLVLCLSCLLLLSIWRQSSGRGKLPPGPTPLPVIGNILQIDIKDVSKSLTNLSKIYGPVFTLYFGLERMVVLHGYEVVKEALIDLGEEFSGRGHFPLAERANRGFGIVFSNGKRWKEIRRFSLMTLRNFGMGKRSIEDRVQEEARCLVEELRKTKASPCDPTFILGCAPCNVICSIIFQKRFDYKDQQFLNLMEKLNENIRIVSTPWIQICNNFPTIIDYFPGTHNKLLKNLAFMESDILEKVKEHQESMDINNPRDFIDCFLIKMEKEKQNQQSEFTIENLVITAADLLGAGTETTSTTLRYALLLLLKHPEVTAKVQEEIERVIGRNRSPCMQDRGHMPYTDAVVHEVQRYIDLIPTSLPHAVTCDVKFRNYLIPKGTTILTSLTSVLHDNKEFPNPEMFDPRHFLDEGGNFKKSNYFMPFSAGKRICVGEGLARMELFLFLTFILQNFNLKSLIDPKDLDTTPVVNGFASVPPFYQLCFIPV
In general terms: In a reporter assay the amount or activity of a reporter protein is the signal.

Assay [13] addresses Cytochrome P450 2C9 (Homo sapiens) (UniProt P11712). The assay is described as follows: Cytochrome P450 Family 2 Subfamily C Member 9 (CYP2C9) small molecule antagonists: luciferase reporter qHTS assay (AID 1671198). Also: nearly all actives have a fitted effect of over 50% in size. Also: potency is read from the fitted curve at half-maximal effect. As to activity change, negative = inhibition: series mostly up to about 120 µM. The method in brief:
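CYP2C9 activity was measured with a P450-Glo proluciferin substrate. Enzyme–substrate mix was held with compound for 10 min at room temperature, then NADPH regeneration solution was added for 1 h at 37C. Luciferin product was read as luminescence.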

Assay [14] deals with Cytochrome P450 1A2 (Homo sapiens) (UniProt P05177). The assay is described as follows: Cytochrome P450 Family 1 Subfamily A Member 2 (CYP1A2) small molecule antagonists: luciferase reporter qHTS assay (AID 1671199). Also: nearly all actives have a fitted effect of over 50% in size. Also: potency is read from the fitted curve at half-maximal effect. As to activity change, negative = inhibition: series mostly up to about 120 µM. The method in brief: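 Luminescence readout (relative luminescence units) after luciferin detection reagent, 20 min RT. Preceded by 1 h room-temperature CYP1A2 reaction with NADPH regeneration solution following 10 min compound preincubation with enzyme and proluciferin substrate. Furafylline positive control.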
Chain of Cytochrome P450 1A2 (Homo sapiens) (P05177 whole entry, looked up): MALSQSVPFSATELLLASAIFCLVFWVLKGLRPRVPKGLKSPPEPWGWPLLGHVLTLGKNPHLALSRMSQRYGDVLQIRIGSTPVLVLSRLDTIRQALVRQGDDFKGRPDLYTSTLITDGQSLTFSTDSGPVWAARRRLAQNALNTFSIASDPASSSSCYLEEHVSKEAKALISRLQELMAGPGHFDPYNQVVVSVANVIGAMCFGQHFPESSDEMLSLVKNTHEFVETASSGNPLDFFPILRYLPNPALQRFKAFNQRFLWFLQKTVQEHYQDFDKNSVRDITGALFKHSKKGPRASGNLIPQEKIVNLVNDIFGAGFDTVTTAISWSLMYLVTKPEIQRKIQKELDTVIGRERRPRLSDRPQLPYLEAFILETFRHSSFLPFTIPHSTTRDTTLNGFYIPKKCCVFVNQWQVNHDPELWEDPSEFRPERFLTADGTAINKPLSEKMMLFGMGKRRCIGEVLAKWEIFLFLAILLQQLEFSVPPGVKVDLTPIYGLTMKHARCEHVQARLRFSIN

Assay [15] deals with Voltage-gated inwardly rectifying potassium channel KCNH2 (Homo sapiens) (UniProt Q12809). Nature of the assay: Human Ether-a-go-go-Related Gene (hERG) channel small molecule antagonists: fluorescence cell-based qHTS assay (AID 1671200). Summed up: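 Fluorescence at 540 nm emission (480 nm excitation) was recorded kinetically for 2 min at 1-second intervals once the thallium-containing stimulus reached cells previously loaded with FluxOR II dye.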
Chain of Voltage-gated inwardly rectifying potassium channel KCNH2 (Homo sapiens) (Q12809 whole entry, looked up): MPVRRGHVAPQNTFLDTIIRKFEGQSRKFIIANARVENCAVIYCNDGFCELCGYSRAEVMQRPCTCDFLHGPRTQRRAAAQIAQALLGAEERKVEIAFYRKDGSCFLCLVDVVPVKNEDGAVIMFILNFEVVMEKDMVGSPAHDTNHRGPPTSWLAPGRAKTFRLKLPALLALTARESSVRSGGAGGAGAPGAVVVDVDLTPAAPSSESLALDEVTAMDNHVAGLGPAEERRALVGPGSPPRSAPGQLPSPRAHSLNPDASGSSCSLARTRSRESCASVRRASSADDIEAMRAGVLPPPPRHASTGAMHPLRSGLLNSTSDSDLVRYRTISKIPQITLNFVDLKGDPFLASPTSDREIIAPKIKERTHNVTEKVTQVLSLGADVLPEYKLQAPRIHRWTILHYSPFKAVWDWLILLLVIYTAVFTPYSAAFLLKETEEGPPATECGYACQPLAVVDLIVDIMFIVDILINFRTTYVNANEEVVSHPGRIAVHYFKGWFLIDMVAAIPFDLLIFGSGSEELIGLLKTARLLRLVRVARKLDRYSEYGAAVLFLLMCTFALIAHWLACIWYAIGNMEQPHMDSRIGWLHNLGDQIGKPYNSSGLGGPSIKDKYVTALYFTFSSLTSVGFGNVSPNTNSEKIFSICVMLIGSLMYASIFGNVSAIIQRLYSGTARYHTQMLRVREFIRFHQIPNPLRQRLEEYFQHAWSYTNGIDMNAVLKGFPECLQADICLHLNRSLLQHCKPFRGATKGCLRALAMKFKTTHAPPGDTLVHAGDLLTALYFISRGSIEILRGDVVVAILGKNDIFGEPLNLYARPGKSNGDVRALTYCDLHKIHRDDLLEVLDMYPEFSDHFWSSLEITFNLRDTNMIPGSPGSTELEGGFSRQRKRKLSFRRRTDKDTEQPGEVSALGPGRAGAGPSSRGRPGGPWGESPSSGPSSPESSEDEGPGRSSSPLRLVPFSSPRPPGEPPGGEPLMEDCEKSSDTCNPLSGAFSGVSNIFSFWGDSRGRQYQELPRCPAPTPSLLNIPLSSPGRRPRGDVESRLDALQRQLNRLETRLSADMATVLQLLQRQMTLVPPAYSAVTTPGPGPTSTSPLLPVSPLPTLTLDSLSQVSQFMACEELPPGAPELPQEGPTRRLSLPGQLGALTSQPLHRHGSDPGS
For orientation: Block of hERG is tested as a sign of cardiac risk.

In assay [16] the target is Cytochrome P450 3A4 (Homo sapiens) (UniProt P08684). The assay is described as follows: Cytochrome P450 Family 3 Subfamily A Member 4 (CYP3A4) small molecule antagonists: luciferase reporter qHTS assay (AID 1671201). Also: nearly all actives have a fitted effect of over 50% in size. Also: potency is read from the fitted curve at half-maximal effect. As to activity change, negative = inhibition: series mostly up to about 120 µM. Summed up:
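qHTS, 1536-well. CYP3A4 + proluciferin substrate, cpd 10 min RT → NADPH regen 1 h RT → detection reagent 20 min → luminescence (RLU). Ketoconazole positive control.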
% is scaled to controls: 0 for no effect and ±100 for the full control effect.

Chain of Nuclear receptor subfamily 1 group I member 2 (Homo sapiens) (O75469 whole entry, looked up): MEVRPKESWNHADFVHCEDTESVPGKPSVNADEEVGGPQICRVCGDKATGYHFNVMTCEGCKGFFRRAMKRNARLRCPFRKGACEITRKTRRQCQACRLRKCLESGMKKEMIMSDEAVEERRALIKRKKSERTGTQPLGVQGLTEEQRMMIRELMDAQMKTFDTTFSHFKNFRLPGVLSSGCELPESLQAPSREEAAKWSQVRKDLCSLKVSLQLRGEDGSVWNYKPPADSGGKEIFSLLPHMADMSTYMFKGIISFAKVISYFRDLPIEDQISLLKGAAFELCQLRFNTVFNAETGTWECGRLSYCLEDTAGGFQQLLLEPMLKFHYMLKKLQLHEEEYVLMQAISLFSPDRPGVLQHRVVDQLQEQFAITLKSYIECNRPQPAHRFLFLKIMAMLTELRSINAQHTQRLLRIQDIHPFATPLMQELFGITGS
Chain of Cytochrome P450 2C9 (Homo sapiens) (P11712 whole entry, looked up): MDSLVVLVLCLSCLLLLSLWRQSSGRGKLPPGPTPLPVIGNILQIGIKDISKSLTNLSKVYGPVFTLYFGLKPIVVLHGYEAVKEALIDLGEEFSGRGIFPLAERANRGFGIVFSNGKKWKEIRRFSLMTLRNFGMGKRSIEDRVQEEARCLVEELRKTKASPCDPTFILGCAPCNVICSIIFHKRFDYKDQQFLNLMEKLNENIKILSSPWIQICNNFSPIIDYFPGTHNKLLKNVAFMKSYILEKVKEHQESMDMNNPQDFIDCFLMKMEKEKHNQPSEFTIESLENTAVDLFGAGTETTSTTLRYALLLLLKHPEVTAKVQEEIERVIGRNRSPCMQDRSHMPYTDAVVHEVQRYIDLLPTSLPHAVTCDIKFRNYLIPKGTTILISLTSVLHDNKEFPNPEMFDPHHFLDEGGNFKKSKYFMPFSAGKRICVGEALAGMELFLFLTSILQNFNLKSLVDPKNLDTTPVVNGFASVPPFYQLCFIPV
Chain of Cytochrome P450 2D6 (Homo sapiens) (P10635 whole entry, looked up): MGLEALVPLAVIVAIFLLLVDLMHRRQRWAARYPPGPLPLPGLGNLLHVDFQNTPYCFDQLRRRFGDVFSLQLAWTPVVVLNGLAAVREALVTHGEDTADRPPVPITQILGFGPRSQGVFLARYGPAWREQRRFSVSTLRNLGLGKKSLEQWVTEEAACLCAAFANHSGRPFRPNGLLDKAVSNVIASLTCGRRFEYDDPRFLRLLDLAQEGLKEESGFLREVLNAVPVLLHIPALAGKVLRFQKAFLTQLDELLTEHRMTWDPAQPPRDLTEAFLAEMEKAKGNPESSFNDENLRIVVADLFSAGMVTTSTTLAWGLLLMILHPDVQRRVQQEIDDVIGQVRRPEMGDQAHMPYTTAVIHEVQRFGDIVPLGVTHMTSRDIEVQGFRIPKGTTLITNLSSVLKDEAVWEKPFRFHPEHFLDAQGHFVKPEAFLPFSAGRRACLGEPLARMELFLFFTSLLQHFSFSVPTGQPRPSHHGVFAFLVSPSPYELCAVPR
Chain of Acetylcholinesterase (Homo sapiens) (P22303 whole entry, looked up): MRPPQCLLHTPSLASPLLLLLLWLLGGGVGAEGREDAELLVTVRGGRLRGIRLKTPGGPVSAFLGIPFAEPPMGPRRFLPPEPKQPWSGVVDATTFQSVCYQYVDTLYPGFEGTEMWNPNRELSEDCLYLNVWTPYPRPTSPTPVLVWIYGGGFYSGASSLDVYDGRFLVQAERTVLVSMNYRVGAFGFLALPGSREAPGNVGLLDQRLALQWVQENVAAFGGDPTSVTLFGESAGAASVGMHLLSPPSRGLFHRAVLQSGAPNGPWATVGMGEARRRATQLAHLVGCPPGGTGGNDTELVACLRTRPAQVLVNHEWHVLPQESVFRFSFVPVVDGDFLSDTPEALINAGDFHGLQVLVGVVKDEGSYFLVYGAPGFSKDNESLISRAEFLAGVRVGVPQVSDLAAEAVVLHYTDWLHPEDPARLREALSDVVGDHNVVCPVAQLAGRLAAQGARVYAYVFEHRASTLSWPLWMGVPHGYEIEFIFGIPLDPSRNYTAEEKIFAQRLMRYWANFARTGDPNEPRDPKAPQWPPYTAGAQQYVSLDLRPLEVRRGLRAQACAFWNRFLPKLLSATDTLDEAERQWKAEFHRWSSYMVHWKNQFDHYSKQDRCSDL
Chain of Cytochrome P450 3A4 (Homo sapiens) (P08684 whole entry, looked up): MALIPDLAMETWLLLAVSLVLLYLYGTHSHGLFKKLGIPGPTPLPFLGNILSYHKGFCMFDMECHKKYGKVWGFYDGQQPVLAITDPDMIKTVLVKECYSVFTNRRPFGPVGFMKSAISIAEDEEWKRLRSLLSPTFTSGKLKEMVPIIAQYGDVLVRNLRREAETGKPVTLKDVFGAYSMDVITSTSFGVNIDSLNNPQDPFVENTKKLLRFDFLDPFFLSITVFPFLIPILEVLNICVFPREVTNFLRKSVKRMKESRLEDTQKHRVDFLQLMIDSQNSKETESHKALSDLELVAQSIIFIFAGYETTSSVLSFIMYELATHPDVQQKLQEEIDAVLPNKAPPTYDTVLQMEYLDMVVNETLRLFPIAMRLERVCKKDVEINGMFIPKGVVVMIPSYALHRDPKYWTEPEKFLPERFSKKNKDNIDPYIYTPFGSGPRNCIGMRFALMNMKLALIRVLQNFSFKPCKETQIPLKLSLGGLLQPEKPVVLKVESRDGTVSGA

In the case of `CC1(C)CC(=O)CC(C)(C)N1[O]`, the Potency result in [1], in [2], in assay [3], in assay [4], in [5] and in assay [6] was “inactive” each time. Further, the Potency entry in assay [7], in assay [8], in assay [9], in [10], in assay [11] and in assay [12] was “inactive” throughout. The Potency result in assay [13], in assay [14], in assay [15] and in assay [16] was “inactive” throughout.
Take `CCOC(=O)C1OC1(C)c1ccccc1` (stereo not given): the Potency result in assay [1], in assay [2], in assay [3], in [4], in assay [5] and in [6] was “inactive” throughout. Further, the Potency entry in [7], in assay [8], in assay [9], in assay [10], in assay [15] and in assay [16] was “inactive” throughout. The Potency in assay [11] is 71.6 µM (active) and inactive; in [12], 35.9 µM (active) and 71 µM (active).
As for `O=C(O)C(F)(F)C(F)(F)C(F)(F)C(F)(F)C(F)(F)C(F)(F)C(F)(F)C(F)(F)F`, the Potency entry in assay [1], in assay [2], in [3], in assay [4], in [5] and in assay [7] was “inactive” throughout. Further, the Potency entry in assay [8], in [9], in assay [10], in [11], in assay [14] and in [15] was “inactive” throughout. The Potency result in assay [16] is “inactive”. Further, the Potency in assay [6] was 21.7 µM (active); in assay [12] it was 71 µM (active); in assay [13], 1.78 µM (active).
In the case of `CCCCNC(=O)OCC#CI`, the Potency in [1] was 35.5 µM (active) and 27.3 µM (active); in [3], 30.5 µM (active) and 27.3 µM (active); in assay [5], 48.3 µM (active) and 61.1 µM (active); in [11], 31.6 µM (active) and 35.6 µM (active); in assay [12] it was 2.81 µM (active) and 2.52 µM (active); in assay [13], 5 µM (active) and 5.03 µM (active). Also, the Potency was 3.54 µM (active) and 5.64 µM (active) in assay [14]; 3.54 µM (active) and 5.64 µM (active) in assay [16]. The Potency entry in assay [2], in assay [4], in assay [6], in assay [7], in [8] and in [9] was “inactive” throughout. Further, the Potency entry in [10] and in [15] was “inactive” in each case.
Consider `COC(=O)Cc1ccccc1`, for which the Potency result in assay [1], in [2], in assay [3], in assay [4], in assay [5] and in assay [6] was “inactive” in each case. Further, the Potency result in assay [7], in assay [8], in assay [9], in assay [10], in assay [11] and in assay [12] was “inactive” each time. Also, the Potency entry in [14], in [15] and in [16] was “inactive” each time.
On to `CCCCCCCCCCCCN=C(N)N`, for which the activity change, negative = cytotoxicity in [1] was 1.51% [at 3.27 µM] (inactive); in assay [3] it was -4.73% [at 3.27 µM] (inactive); in [5], -9.99% [at 3.27 µM] (inactive). For the same compound, the caspase activation in assay [2] is -1.34% [at 3.27 µM] (inactive). In addition, in [4], the caspase-3/7 activation was -1.72% [at 3.27 µM] (inactive). Further, the activation in [6] is 13.3% [at 3.27 µM] (inactive). The activity, negative = inhibition in assay [7] is -5.91% [at 4.07 µM] (inactive). The activity change, negative = inhibition in assay [8] is -1.29% [at 4.07 µM] (inactive); in [9], -10.7% [at 3.98 µM] (inactive); in assay [10], 1.01% [at 4.07 µM] (inactive); in assay [13], -14.6% [at 4.07 µM] (inactive); in [15] it was -4.13% [at 2.72 µM] (inactive); in [16], 2.59% [at 4.07 µM] (inactive). Besides, the Potency in assay [14] is 2.2 µM (active).
As to `O=[N+]([O-])c1cc(Cl)c(Cl)cc1Cl`, the Potency result in assay [1], in assay [2], in assay [3], in [4], in [5] and in [6] was “inactive” throughout. The Potency entry in assay [8], in assay [9], in assay [10], in assay [11], in [13] and in assay [15] was “inactive” each time. For the same compound, the Potency result in assay [16] was “inactive”. Also, the Potency in assay [14] is 5.61 µM (active).
